These results are taken from article PMC11574364.

Among the targets are PRPF8 (Homo sapiens, UniProt Q6P2Q9); PPIE (Homo sapiens, UniProt Q9UNP9); ADAD1 (Homo sapiens, UniProt Q96M93); RBMXL2 (Homo sapiens, UniProt O75526); SF3B4 (Homo sapiens, UniProt Q15427); RBMY1D / RBMY1E (Homo sapiens, UniProt P0DJD3); SF2 (Homo sapiens, UniProt Q07955); PTBP2 (Homo sapiens, UniProt Q9UKA9); SR140 (Homo sapiens, UniProt O15042); RBPMS2 (Homo sapiens, UniProt Q6ZRY4).

What all share (assay): protein domain microarray probed with biotinylated miRNA; Domain array: 20 mM Tris-HCl pH 7.4, 200 mM KCl, 0.2 mM EDTA, 0.05% NP40, 2 ug/ul heparin, overnight 4 C. ORF array: PBS pH 7.0 with RNase inhibitor, 100 ng RNA; high values mean tight binding
Holding throughout (conditions): ssRNA

Another test concerns the target T1, RBM5 (Homo sapiens, UniProt P52756).
T1 sequence: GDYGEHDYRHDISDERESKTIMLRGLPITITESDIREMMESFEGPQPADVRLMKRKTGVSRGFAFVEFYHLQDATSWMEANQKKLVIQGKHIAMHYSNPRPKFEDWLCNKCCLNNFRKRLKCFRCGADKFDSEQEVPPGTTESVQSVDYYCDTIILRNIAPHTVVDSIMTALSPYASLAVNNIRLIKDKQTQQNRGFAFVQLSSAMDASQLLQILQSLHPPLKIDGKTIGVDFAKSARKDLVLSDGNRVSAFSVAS

In another test the target is T2, RKHD4(1-2) (Homo sapiens, UniProt A1L020).
T2 sequence: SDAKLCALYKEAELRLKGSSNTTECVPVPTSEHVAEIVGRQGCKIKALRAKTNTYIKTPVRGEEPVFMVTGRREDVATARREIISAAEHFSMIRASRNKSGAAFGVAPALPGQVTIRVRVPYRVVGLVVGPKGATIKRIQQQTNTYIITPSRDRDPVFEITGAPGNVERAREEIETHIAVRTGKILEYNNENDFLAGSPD

The target in a further test is T3, SRP46 (Homo sapiens, UniProt Q9BRL6).
T3 sequence: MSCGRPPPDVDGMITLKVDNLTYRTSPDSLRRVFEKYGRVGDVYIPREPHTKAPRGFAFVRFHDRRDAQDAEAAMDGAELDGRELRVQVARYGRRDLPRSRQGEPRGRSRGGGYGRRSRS

In a further test the target is T4, SFRS5 (Homo sapiens, UniProt Q13243).
T4 sequence: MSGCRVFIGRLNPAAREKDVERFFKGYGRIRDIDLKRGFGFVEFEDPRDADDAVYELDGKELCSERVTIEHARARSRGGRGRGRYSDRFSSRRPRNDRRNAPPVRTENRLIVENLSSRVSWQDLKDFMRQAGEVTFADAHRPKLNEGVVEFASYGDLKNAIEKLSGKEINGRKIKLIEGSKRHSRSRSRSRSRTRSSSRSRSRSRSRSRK

The target in another test is T5, ANKHD1 (Homo sapiens, UniProt Q8IWZ3).
T5 sequence: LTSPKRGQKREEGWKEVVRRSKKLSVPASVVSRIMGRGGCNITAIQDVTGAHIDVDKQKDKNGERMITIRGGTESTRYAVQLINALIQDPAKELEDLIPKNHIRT

The target of another test is T6, RBM34 (Homo sapiens, UniProt P42696).
T6 sequence: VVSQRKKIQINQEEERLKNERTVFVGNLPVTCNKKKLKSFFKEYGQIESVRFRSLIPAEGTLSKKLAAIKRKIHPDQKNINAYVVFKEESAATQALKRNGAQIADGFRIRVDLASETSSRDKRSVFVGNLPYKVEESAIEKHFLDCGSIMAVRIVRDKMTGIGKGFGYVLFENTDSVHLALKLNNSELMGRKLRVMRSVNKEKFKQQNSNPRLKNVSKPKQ

Another test has as its target T7, SFRS15 (Homo sapiens, UniProt O95104).
T7 sequence: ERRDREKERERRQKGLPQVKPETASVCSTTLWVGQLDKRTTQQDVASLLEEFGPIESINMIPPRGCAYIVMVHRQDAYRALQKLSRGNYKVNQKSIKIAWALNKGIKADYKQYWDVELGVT

A further test has as its target T8, RBM22 (Homo sapiens, UniProt Q9NW64).
T8 sequence: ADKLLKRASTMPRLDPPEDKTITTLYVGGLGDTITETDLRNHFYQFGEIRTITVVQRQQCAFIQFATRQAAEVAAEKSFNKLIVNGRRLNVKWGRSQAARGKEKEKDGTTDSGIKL

Another test deals with T9, SFRS3 (Homo sapiens, UniProt P84103).
T9 sequence: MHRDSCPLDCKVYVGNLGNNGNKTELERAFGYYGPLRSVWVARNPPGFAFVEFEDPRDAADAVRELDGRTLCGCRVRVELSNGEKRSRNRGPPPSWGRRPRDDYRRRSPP

The target in another test is T10, TRSPAP1 (Homo sapiens, UniProt Q9NX07).
T10 sequence: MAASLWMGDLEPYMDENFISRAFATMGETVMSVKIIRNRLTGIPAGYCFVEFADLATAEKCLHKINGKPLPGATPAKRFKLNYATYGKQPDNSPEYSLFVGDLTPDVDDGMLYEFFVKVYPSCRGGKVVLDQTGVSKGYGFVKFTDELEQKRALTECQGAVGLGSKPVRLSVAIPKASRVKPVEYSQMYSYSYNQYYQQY

Chain of PPIE (Q9UNP9 1-110): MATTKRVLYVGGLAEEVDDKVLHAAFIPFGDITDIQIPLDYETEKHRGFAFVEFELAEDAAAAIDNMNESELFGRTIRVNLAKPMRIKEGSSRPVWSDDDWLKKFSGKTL
Chain of PRPF8 (Q6P2Q9 965-1100): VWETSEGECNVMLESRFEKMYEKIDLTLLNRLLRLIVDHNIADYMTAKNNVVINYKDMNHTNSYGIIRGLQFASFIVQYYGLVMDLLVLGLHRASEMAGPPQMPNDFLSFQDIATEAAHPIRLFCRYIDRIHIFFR
Chain of PTBP2 (Q9UKA9 40-531): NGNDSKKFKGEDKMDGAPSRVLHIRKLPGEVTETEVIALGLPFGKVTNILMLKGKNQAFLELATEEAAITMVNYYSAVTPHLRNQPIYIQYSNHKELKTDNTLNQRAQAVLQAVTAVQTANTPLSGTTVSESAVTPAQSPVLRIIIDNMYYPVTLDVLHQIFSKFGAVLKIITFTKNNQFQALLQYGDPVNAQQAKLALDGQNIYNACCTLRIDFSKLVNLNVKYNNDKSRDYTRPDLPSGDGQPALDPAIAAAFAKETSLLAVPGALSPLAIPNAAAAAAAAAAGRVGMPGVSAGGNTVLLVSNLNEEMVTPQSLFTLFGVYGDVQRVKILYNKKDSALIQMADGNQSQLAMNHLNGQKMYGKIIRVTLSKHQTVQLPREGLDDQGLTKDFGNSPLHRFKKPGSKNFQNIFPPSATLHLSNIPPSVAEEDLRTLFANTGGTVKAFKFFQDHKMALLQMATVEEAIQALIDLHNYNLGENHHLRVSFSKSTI
Chain of ADAD1 (Q96M93 77-182): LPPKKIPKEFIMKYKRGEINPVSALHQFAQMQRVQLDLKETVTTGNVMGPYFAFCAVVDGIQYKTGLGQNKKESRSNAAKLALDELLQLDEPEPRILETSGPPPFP
Chain of SF2 (Q07955 1-220): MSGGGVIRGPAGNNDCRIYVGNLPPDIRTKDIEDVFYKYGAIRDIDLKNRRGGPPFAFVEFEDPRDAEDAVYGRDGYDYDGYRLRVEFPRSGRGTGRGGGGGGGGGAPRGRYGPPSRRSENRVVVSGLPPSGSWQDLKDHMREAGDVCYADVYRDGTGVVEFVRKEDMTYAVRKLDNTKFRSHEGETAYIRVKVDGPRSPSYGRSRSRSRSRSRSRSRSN
Chain of RBPMS2 (Q6ZRY4 10-130): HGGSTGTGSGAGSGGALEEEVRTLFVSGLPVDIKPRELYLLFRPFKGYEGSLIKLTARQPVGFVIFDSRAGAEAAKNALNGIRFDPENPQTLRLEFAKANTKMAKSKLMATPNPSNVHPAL
Chain of RBMXL2 (O75526 1-110): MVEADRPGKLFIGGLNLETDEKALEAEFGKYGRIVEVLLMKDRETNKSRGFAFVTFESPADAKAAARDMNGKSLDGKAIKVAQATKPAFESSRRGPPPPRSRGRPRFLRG
Chain of SF3B4 (Q15427 1-200): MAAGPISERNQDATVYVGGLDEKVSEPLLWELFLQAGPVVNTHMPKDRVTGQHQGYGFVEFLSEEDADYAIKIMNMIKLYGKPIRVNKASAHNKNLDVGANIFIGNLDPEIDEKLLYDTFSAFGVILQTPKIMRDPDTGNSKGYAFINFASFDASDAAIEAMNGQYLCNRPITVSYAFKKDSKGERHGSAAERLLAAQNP
Chain of RBMY1D / RBMY1E (P0DJD3 1-110): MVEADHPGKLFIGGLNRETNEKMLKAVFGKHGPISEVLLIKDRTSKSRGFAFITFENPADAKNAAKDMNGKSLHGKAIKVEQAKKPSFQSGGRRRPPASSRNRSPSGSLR
Chain of SR140 (O15042 250-375): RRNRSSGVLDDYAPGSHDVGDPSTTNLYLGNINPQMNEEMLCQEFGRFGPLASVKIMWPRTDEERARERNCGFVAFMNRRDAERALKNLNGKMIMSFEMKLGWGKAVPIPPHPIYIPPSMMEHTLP

UGAGGUAGUAGGUUGUAUGGUU: the binding signal came out at 930 ± 19.2 fluorescence intensity with RBM5; 1640 ± 102 fluorescence intensity with RKHD4(1-2); 1040 ± 52.8 fluorescence intensity with SRP46; 22 ± 1.98 fluorescence intensity with PRPF8; 958 ± 40.9 fluorescence intensity with PPIE; 97.885 ± 0.0354 fluorescence intensity with ADAD1. The binding signal came to 155 ± 8.02 fluorescence intensity in the test with SFRS5; 1440 ± 338 fluorescence intensity in the test with RBMXL2; 53.6 ± 1.31 fluorescence intensity with ANKHD1; 153 ± 25.5 fluorescence intensity in the test with RBM34; 638.1 ± 5.52 fluorescence intensity in the test with SF3B4; 154.2 ± 0.983 fluorescence intensity with SFRS15. The binding signal with RBMY1D / RBMY1E came out at 1480 ± 96.8 fluorescence intensity; in the test with SF2 it was 700 ± 28 fluorescence intensity; with PTBP2, 147 ± 8.05 fluorescence intensity; in the test with SR140, 80.2 ± 12.3 fluorescence intensity; with RBM22, 113.1 ± 0.177 fluorescence intensity; with RBPMS2, 434 ± 21.2 fluorescence intensity. The binding signal in the test with SFRS3 is 235 ± 17.9 fluorescence intensity; in the test with TRSPAP1 it was 269 ± 24.3 fluorescence intensity.
Consider UGAGGUAGUAGGUUGUGUGGUU, for which the binding signal amounted to 858 ± 19.2 fluorescence intensity in the test with RBM5; 1430 ± 37.1 fluorescence intensity with RKHD4(1-2); 1046 ± 4.09 fluorescence intensity with SRP46; 1030 ± 108 fluorescence intensity in the test with PPIE; 157 ± 3.28 fluorescence intensity with ADAD1; 215 ± 3.13 fluorescence intensity in the test with SFRS5. The binding signal was 1610 ± 44.5 fluorescence intensity with RBMXL2; 101 ± 1.94 fluorescence intensity with ANKHD1; 228 ± 3.75 fluorescence intensity with RBM34; 1290 ± 27 fluorescence intensity in the test with SF3B4; 289 ± 27.3 fluorescence intensity with SFRS15; 1420 ± 19.5 fluorescence intensity with RBMY1D / RBMY1E. Moreover, the binding signal with SF2 was 895.8 ± 6.29 fluorescence intensity; in the test with PTBP2, 166 ± 17.3 fluorescence intensity; in the test with SR140 it was 149 ± 8.63 fluorescence intensity; with RBM22, 126 ± 31.8 fluorescence intensity; with RBPMS2, 515 ± 10.3 fluorescence intensity; in the test with SFRS3, 276 ± 12.7 fluorescence intensity. Also, in the test with TRSPAP1, the binding signal was 332 ± 22.4 fluorescence intensity.
For AGAGGUAGUAGGUUGCAUAGUU, the binding signal stood at 1310 ± 32.6 fluorescence intensity with RBM5; 1980 ± 164 fluorescence intensity in the test with RKHD4(1-2); 1390 ± 35.5 fluorescence intensity with SRP46; 817 ± 64.4 fluorescence intensity in the test with PPIE; 65 ± 1.55 fluorescence intensity with ADAD1; 151 ± 12.7 fluorescence intensity with SFRS5. Also, the binding signal with RBMXL2 was 2569 ± 8.99 fluorescence intensity; with ANKHD1, 37.7 ± 0.622 fluorescence intensity; with RBM34, 148 ± 10.7 fluorescence intensity; with SF3B4, 1440 ± 72.2 fluorescence intensity; in the test with SFRS15, 153 ± 14.1 fluorescence intensity; with RBMY1D / RBMY1E, 2080 ± 121 fluorescence intensity. Further, the binding signal turned out to be 925 ± 29.4 fluorescence intensity with SF2; 96.6 ± 13.3 fluorescence intensity with PTBP2; 142.1 ± 1.25 fluorescence intensity with SR140; 71.81 ± 0.233 fluorescence intensity with RBM22; 1780 ± 12.1 fluorescence intensity with RBPMS2; 324.4 ± 0.806 fluorescence intensity in the test with SFRS3. In addition, the binding signal with TRSPAP1 was found to be 351 ± 8.57 fluorescence intensity.
As for UGAGGUAGUAGGUUGUAUAGUU, the binding signal in the test with RBM5 was found to be 356 ± 13.4 fluorescence intensity; in the test with RKHD4(1-2), 1130 ± 28.7 fluorescence intensity; in the test with SRP46, 208 ± 90.3 fluorescence intensity; in the test with PRPF8, 25.3 ± 8.73 fluorescence intensity; with PPIE it was 232 ± 2.04 fluorescence intensity; with ADAD1 it was 23.1 ± 6.46 fluorescence intensity. For the same sequence, the binding signal with RBMXL2 was determined as 867 ± 9.01 fluorescence intensity; in the test with ANKHD1, 21.6 ± 2.06 fluorescence intensity; with RBM34 it was 40.9 ± 12.8 fluorescence intensity; in the test with SF3B4 it was 346 ± 11.8 fluorescence intensity; with SFRS15 it was 46.2 ± 1.86 fluorescence intensity; with RBMY1D / RBMY1E, 892 ± 33.6 fluorescence intensity. The binding signal stood at 70.4 ± 4.98 fluorescence intensity in the test with SF2; 49.5 ± 9.89 fluorescence intensity in the test with PTBP2; 32 ± 0.467 fluorescence intensity in the test with SR140; 25.7 ± 2.21 fluorescence intensity with RBM22; 118 ± 2.62 fluorescence intensity in the test with RBPMS2; 37.7 ± 9.2 fluorescence intensity in the test with SFRS3. In the test with TRSPAP1, this sequence came in with a binding signal of 79.2 ± 10.3 fluorescence intensity.
With CAGUGCAAUGAUGAAAGGGCAU, the binding signal amounted to 593 ± 12.6 fluorescence intensity in the test with RBM5; 1280 ± 81.8 fluorescence intensity with RKHD4(1-2); 797 ± 34.1 fluorescence intensity in the test with SRP46; 31.6 ± 16.2 fluorescence intensity in the test with PRPF8; 451 ± 19.3 fluorescence intensity with PPIE; 44.5 ± 2.96 fluorescence intensity with ADAD1. In addition, the binding signal in the test with SFRS5 came to 151 ± 10.5 fluorescence intensity; with RBMXL2, 1800 ± 20.8 fluorescence intensity; with ANKHD1, 27.3 ± 0.926 fluorescence intensity; in the test with RBM34, 102 ± 9.41 fluorescence intensity; with SF3B4 it was 1680 ± 98.9 fluorescence intensity; with SFRS15 it was 141 ± 12.5 fluorescence intensity. For the same sequence, the binding signal with RBMY1D / RBMY1E stood at 1280 ± 58.5 fluorescence intensity; with SF2 it was 702.4 ± 1.9 fluorescence intensity; with PTBP2, 55.4 ± 5.87 fluorescence intensity; with SR140 it was 43.9 ± 3.02 fluorescence intensity; with RBM22, 52.6 ± 1.44 fluorescence intensity; with RBPMS2, 1650 ± 53.9 fluorescence intensity. Further, the binding signal with SFRS3 was 219 ± 8.61 fluorescence intensity; in the test with TRSPAP1 it was 84.1 ± 10.6 fluorescence intensity.
On to UAGCUUAUCAGACUGAUGUUGA, for which the binding signal with RBM5 was 21.2 ± 2.33 fluorescence intensity; with RKHD4(1-2) it was 932 ± 115 fluorescence intensity; with SRP46, 41.5 ± 2.43 fluorescence intensity; with PPIE, 91.8 ± 5.98 fluorescence intensity; in the test with RBMXL2 it was 826.37 ± 0.587 fluorescence intensity; with SF3B4, 700 ± 28.6 fluorescence intensity. Moreover, the binding signal with SFRS15 was 22.3 ± 2.16 fluorescence intensity; with RBMY1D / RBMY1E, 817.2 ± 6.26 fluorescence intensity; with SF2, 126 ± 12.9 fluorescence intensity; in the test with PTBP2, 23.2 ± 6.02 fluorescence intensity; with SR140, 21.9 ± 3.08 fluorescence intensity; in the test with RBPMS2, 37.6 ± 9.28 fluorescence intensity. The binding signal stood at 34.7 ± 4.07 fluorescence intensity with SFRS3 and 45.5 ± 1.42 fluorescence intensity with TRSPAP1.
